TGFb SMAD3 inh – blocks TGF-b signaling | Potency, µM (titrated, usually from 46.1 µM), for the others: at the top dose activity, negative = inhibition, hits mostly inhibitors | HepG2 CAGA-GFP TGF-b/SMAD3 reporter, GFP fluorescence, 18 h; TGF-beta stimulated, 500 pg/mL final | actives 1.2% (n = 410,000); note: potency is the fitted concentration of half-maximal effect; % is set by controls: 0 for no effect and ±100 for the full control effect; nearly all actives have a fitted effect of over 65% in size
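GFP signal (ex488/em500-530) from TGF-beta-stimulated HEPG2 CAGA-GFP cells, 500 pg/mL final, 18 h at 37 degrees C in DMEM plus 1% FBS, normalized to unstimulated and DMSO-stimulated controls.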
uPA surface inh – blocks generation of uPA at the cell surface; cell surface uPA generation assay, qHTS; Potency, µM (titrated, usually from 38.3 µM), without a hit: at the highest dose activity change, negative = inhibition, usual class: inhibitors; actives 0.31% (n = 330,000); active = well fitted inhibition curve with a large enough effect; inconclusive = small, poorly fitted or top-dose-only effect; inactive = no such curve, though single readings can be large or run the other way; tested in mouse RAW 264.7 cells; note: potency is the fitted concentration of half-maximal effect; % is set by controls: 0 for no effect and ±100 for the full control effect; nearly all actives have a fitted effect of over 55% in size
S2 tox – cell viability loss in ATXN counter-screen | S2 cells (HEK-293 line with an ATXN2-luciferase reporter) viability, CellTiter-Fluor protease fluorescence, 24 h | actives 0.49% (n = 400,000) | AID 651635 | Potency, µM (doses to about 56.7 µM), usual class: cytotoxic; note: potency is the fitted concentration of half-maximal effect; nearly all actives have a fitted effect of over 40% in size
ATXN2 expr inh – reduces ATXN2 reporter expression in HEK-293 cells; HEK-293 ATXN2-luciferase reporter, luminescence, 24 h; Potency, µM (titrated, usually from 57 µM), for inactives: at the highest dose activity change, negative = inhibition, hits mostly inhibitors; actives 0.72% (n = 360,000); note: potency is the fitted concentration of half-maximal effect; % is set by controls: 0 for no effect and ±100 for the full control effect; nearly all actives have a fitted effect of over 55% in size
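qHTS (up to 57 uM final) was run with 24 h compound exposure of reporter cells at 37 °C. Each well was multiplexed: SteadyGlo luminescence measured ATXN2-luciferase expression after a fluorogenic Gly-Phe-AFC viability readout (25 uM final).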
HepG2 tox – HepG2 cytotoxicity, counter-screen for TGF-b inhibitors; HepG2 CAGA-GFP viability, ATP luminescence, 18 h; Potency, µM (highest dose often 46.1 µM), for inactives: at the highest dose activity change, negative = cytotoxicity, usual class: cytotoxic; actives 0.76% (n = 410,000); AID 588856; note: potency is the fitted concentration of half-maximal effect
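HepG2 CAGA-GFP cells (1000/well, DMEM with 1% FBS) received compound, then TGF-beta at 500 pg/mL final, and were incubated 18 hours at 37 degrees C. Viability was read by CellTiter-Glo luminescence. Media-only wells were set as complete cell-killing and DMSO as no toxicity.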
Giardia killer – kills Giardia lamblia; Giardia lamblia trophozoite viability; actives 0.15% (n = 340,000); AID 540267; activity change, % at 7.66 µM, hits read low; in the data active = activity change below about -80%; inconclusive = between about -30% and that limit;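 note: parasites exposed to compound for two days anaerobically before the ATP read; % is set by controls: 0 for no effect and ±100 for the full control effect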
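Luminescent ATP signal served as the viability read-out, measured 15-30 min after adding ATP detection reagent to trophozoites that had been incubated with compounds for 48 hrs at 37 deg C anaerobically at 100 cells/well.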
* = called active by the depositor; i = inactive; u = inconclusive; x = not tested or not shown; ! = not confirmed by another sample; [ ] = dose if it differs, or a comment. Hits are enriched below; roughly 2.6% of the tested compounds scored in any of these assays. Unless noted, calls come from the whole dose curve; as a rule, active = well fitted curve in the direction sought with a large enough effect; inconclusive = small, poorly fitted or top-dose-only effect, or another doubt; inactive = no such curve, though single readings can be large; an effect the other way counts as inactive or inconclusive.

SMILES	TGFb SMAD3 inh	uPA surface inh	S2 tox	ATXN2 expr inh	HepG2 tox	Giardia killer
COc1cc(SC)ccc1C(=O)NNC(=O)c1cc(C)oc1C	10%	-11%	u	-7%	7.9µM*	-28
Nc1cc([N+](=O)[O-])cc(N)c1N	-4%	x	x	x	1%	x
Cc1cc[n+](CC#N)cc1	-1%	x	x	x	-5%	x
COc1ccc(/C=C/c2c(-c3ccc(OC)cc3)oc3ccc(-c4ccc(OC)cc4)cc23)cc1	16%	13%	i	-1%	15%	-13
C#C[C@]1(O)CC[C@@H]2[C@@H]3CCC4=CC(=O)CC[C@@H]4[C@H]3CC[C@@]21CC	x	x	x	-19%	x	x
Cc1noc(C)c1CSCC(=O)Nc1nc(-c2ccc(F)c(F)c2)cs1	u	0%	u	22µM*	-20%	u
OC(COc1ccc(F)cc1Cl)CN1CCC(Cc2ccccc2)CC1 (stereo not given)	u	3%	u	x	16µM*	10
CC(=O)NCc1ccc(C(=O)CCl)s1	u	-5%	x	u	11µM*	-12
CCN1CCC(n2cc(CNc3cc(Cl)c4ncc(C#N)c(Nc5ccc(F)c(Cl)c5)c4c3)nn2)CC1	x	x	x	-19%	x	x
O=C1Nc2ccc(Br)cc2/C1=C/C(=O)c1ccc2c(c1)OCO2	u	u	20µM*	x	-110%	-4
COc1ccccc1CNc1nc(NCCOc2ccccc2)c2sccc2n1	u	x	u	u	-96%	x
c1ccc2c(c1)OCC(c1csc3ncnc(N4CCCC4)c13)O2 (stereo not given)	u	-8%	i	-5%	-12%	2
COc1ccc(C(=O)C[n+]2cccc3cccc(O)c32)cc1	22%	x	x	x	10%	x
Cc1ccc2c(c1)/C(=C/c1ccc(F)cc1)C(=O)N2	u	0%	u	x	10µM*	-23
Cc1ccc(C(=O)Nc2ccc(CN3CCN(C)CC3)c(C(F)(F)F)c2)cc1C#Cc1cnc2cccnn12	x	x	x	19µM*	x	x
COc1ccc(Nc2nc(N)c([N+](=O)[O-])c(NC3CCCCC3)n2)cc1	u	-2%	x	u	22µM*	-1
CCNc1nc(C#N)nc(Nc2ccccc2)n1	-7%	x	x	x	-14%	-2
Cc1cnc(NC(=O)Nc2ccc(Cl)cc2)s1	u	2.2µM*	i	46%	-6%	2
Cc1cccc(C(=O)Nc2cccc3cccnc23)c1	-17%	0%	i	31%	-22%	4
COCCNC(=S)N/N=C(\C)CCc1ccc2c(c1)OCO2	u	-4%	i	2%	-30%	-9
CCc1nc2ccccc2c(C(=O)Oc2cccc3cccnc23)c1C	0%	-8%	i	11%	-21%	u
COc1ccccc1Nc1nn2c(=O)c3ccc(C(=O)NCCC4=CCCCC4)cc3nc2s1	5µM*	x	x	3.2µM*	5µM*	x
Cc1ccc(CN2CCOCCS2(=O)=O)cc1	7%	x	x	x	23%	x
Cc1oc(-c2ccccc2NC(=O)c2ccccn2)nc1CNC(=O)c1cccc(C#CC(C)(C)O)c1	x	x	i	x	x	x
Cn1nc(C(C)(C)C)cc1NC(=O)Nc1cc(Cl)cc(Cl)c1	u	3%	i	-37%	16µM*	14
SMILES	TGFb SMAD3 inh	uPA surface inh	S2 tox	ATXN2 expr inh	HepG2 tox	Giardia killer
COc1ccc(CN(Cc2ccccc2)C(=O)c2ccno2)cc1COc1ccc(NC(C)=O)cc1	x	x	x	x	x	11
COC(=O)C1=C(C)N(Cc2ccccc2)C(=NCc2ccccc2)N[C@H]1c1ccccc1	u	u	u	u	14µM*	14
COc1cc(OC)nc(-n2ncc(Br)c(Br)c2=O)n1	3.5µM*	u	x	u	11µM*	15
CN(C)[C@@H]1C(=O)C(C(=O)NCN2CCCC2)=C(O)[C@@]2(O)C(=O)C3=C(O)c4c(O)cccc4[C@@](C)(O)C3C[C@@H]12 (stereo not given in full)	x	x	i	-12%	x	x
CC(O)(COc1ccccc1)c1ccc2c(c1)CN(Cc1ccc3nsnc3c1)CCO2 (stereo not given)	x	x	i	x	x	x
CC(=O)Nc1ccccc1-c1nc(CNC(=O)c2ccc(-n3cccn3)cc2)c(C)o1	x	x	i	x	x	x
Cc1ncc([N+](=O)[O-])n1CC(=O)Nc1ccccc1	2%	8%	i	x	10%	5
COC(=O)[C@@H]1CCCN1Cc1ccc2c(c1)CN(Cc1ccc3c(c1)OCCO3)CCO2	x	x	i	x	x	x
Cc1ccccc1CNC(=O)Nc1ccc2c(c1)N(C)C(=O)c1ccccc1S2	7.1µM*	x	x	x	-33%	x
O=C(CC(C(=O)O)n1ccnc1)c1ccc(Cl)cc1 (stereo not given)	-13%	x	x	x	6%	x
COc1cc(CNC2CCCC2)cc(Cl)c1OCc1ccc(F)cc1	-26%	3%	u	u	-93%	-3
CN1CCN(N)CC1	x	x	i	-4%	x	x
Cc1ccc(/C=N/NC(=O)c2ccc3ccccc3c2)s1	-20%	4.5µM*	i	12%	-3%	25
O=C(CSCC(=O)Nc1ccccc1)N/N=C/c1c(O)ccc2ccccc12	9%	x	i	3.2µM*	-25%	11
CN(C)c1ccc(/C=C/C=C2/SC(=S)N(c3ccccc3)C2=O)cc1	-2%	8%	16µM*	2%	-16%	-19
COc1ccc(-c2n[nH]c3c2C(c2ccc(O)cc2)N(c2ccc(Br)cc2)C3=O)cc1 (stereo not given)	u	x	x	x	-28%	x
CN(C)S(=O)(=O)c1ccc2c(c1)C(=Cc1cc3c([nH]1)CCCC3)C(=O)N2	x	x	x	27%	x	x
C=C(NC(=O)C(=C)NC(=O)c1csc(C2=NC3c4csc(n4)C4NC(=O)c5csc(n5)C(C(C)(O)C(C)O)NC(=O)C5CSC(=N5)/C(=C/C)NC(=O)C(C(C)O)NC(=O)c5csc(n5)C3(CC2)NC(=O)C(C)NC(=O)C(=C)NC(=O)C(=C)NC(=O)C(C(C)C)NC2C=Cc3c(C(C)O)cc(nc3C2O)C(=O)OC4C)n1)C(N)=O (stereo not given)	8.9µM*	-9%	2.7µM*	u	0%	-1
C=CC(=O)Nc1cccc(Oc2cc(Cl)nc3[nH]ccc23)c1	u	u	18µM*	u	-21%	1
COc1ccc(CNC(=O)c2[nH]c(C(F)(F)F)nc2-c2ccccc2)cc1OC	-10%	x	i	1%	-12%	x
CCCCCCCCc1ccc(CCC(N)(CO)CO)cc1	x	x	x	31µM*	x	x
COC(=O)c1cccc(-c2cc(Cl)c3c(c2)CC(CNC(=O)c2cccnc2)O3)c1 (stereo not given)	x	x	i	x	x	x
Cc1ccc(S(=O)(=O)N2CCC(=O)N(CCOCc3ccc(C(F)(F)F)cc3)CC2)cc1	11µM*	-9%	u	u	-23%	4
